Bioassay records: PubChem, National Center for Advancing Translational Sciences (NCATS)
KDM5B inhibitor: Primary screen for KDM5B Histone Demethylases FDH-coupled qHTS; KDM5B demethylase, FDH-coupled NADH fluorescence (FDH is formaldehyde dehydrogenase); Lysine-specific demethylase 5B (Homo sapiens), Q9UGL1; Potency, µM (series often up to 57.7 µM), usual class: inhibitors; actives 2.6% (n = 220,000); active means well fitted inhibition curve with a large enough effect; further: nearly all actives have a fitted effect of over 70% in size
Target sequence (Q9UGL1 whole entry, looked up): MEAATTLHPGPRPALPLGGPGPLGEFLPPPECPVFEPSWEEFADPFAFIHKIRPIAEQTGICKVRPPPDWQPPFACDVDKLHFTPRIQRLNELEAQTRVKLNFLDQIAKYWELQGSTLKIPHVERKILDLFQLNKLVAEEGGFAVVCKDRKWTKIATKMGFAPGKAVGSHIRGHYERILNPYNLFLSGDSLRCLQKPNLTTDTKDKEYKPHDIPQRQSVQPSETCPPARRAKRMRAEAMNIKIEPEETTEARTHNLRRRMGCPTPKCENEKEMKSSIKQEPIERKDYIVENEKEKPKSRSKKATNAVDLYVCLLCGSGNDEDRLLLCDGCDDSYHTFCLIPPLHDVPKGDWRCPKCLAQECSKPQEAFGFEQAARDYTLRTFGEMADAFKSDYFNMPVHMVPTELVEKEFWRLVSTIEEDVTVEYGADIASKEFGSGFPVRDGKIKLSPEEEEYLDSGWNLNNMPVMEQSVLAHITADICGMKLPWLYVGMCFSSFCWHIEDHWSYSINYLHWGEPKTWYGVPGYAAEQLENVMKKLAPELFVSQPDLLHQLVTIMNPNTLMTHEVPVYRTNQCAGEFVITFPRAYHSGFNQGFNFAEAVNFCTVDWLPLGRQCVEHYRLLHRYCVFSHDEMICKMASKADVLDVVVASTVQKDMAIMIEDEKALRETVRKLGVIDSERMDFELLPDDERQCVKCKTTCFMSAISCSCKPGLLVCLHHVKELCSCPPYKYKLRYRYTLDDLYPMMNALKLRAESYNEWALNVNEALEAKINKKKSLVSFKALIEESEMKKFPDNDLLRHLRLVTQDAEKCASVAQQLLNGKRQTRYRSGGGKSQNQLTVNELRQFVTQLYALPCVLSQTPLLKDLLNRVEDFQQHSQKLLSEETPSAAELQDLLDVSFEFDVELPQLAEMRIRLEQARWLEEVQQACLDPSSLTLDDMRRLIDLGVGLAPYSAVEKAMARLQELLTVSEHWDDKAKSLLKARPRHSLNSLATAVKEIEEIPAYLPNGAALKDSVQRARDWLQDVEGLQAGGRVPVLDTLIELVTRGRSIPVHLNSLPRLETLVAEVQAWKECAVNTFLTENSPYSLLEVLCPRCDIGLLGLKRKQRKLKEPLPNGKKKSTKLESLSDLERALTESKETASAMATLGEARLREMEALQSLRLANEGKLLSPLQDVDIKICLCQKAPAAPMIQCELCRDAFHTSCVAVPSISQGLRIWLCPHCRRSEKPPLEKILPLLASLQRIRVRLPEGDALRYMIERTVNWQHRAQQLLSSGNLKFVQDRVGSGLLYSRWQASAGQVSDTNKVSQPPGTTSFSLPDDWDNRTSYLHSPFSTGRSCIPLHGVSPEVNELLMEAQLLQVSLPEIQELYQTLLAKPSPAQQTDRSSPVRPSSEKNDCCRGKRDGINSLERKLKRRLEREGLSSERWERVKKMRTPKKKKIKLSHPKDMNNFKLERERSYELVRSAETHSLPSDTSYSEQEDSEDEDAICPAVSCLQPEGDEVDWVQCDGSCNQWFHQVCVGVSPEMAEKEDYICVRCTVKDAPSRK
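Inhibition is measured as reduced NADH fluorescence generation from FDH coupling to formaldehyde release. Truncated KDM5BΔAP at 200 nM final acts on H3K4me3 peptide (12.5 µM in substrate mix) in pH 7.5 HEPES buffer with Tween-20, 30 min, room temperature.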
Hits are given with their value; - = inactive. Only a selection was taken, and hits are over-represented in it overall.

SMILES | KDM5B inhibitor
CC1=CCCC(C)(C)C1/C=C/C(C)=N\Nc1cc(C(F)(F)F)ccc1Cl (stereo not given) | -
CC(=O)C1=C(OC(=O)c2ccccc2)c2ccccc2S(=O)(=O)N1C(C)C | -
Cc1cc(C(=O)NC2CCNCC2)c2c(C3CCNC3)noc2n1 (stereo not given) | -
Cc1ccc(-c2cc(C(=O)NCc3cnn(C)c3C)c3cc(Br)ccc3n2)cc1 | -
CCOc1ccc(CNC2CCCCC2C)cc1 (stereo not given) | -
O=C(Cc1cccs1)N1CCC2(CC1)N=C(c1ccc(Cl)cc1)NO2 | 25µM
CN(C)C[C@@H]1CN(c2ncccn2)C[C@H]1NC(=O)c1c(F)cccc1F | 32µM
COc1cc(F)ccc1-c1cc2c(nc1OC)nc(CC1CC1)n2C | 35µM
O=C(NC1CCCCC1)N[C@H]1CCN2C(=O)c3cc(-c4ccsc4)ccc3NC(=O)[C@H]12 | -
CC(Sc1cccc[n+]1[O-])C(=O)Nc1cccc2ccccc12 (stereo not given) | -
Cc1cc(C)n(CCC(=O)NCCC2CCN(C(=O)Nc3ccccc3)CC2)n1 | -
CCc1ccc(C(=O)N2CCCC(c3noc(-c4cc5c(=O)[nH]c(C)cn5n4)n3)C2)cc1 (stereo not given) | 25.1µM
O=C(O)C[C@@H]1CCN(C(=O)c2ccco2)C[C@@H]1CCN1CCN(c2ccccc2)CC1 | -
COc1cc(C(=O)NC2CCCc3c2[nH]c2c(Cl)cccc32)cc(OC)c1OC (stereo not given) | -
COCCN1Cc2nc(-c3cc(F)cc(F)c3)ccc2OCC1=O | -
COCc1ccc2c(c1)c(OC(C)(C)C(=O)NCc1ccncc1)nn2Cc1cccc(OC)c1 | -
Cc1cc(CNC(=O)C2(C(N)=O)CC2)c2[nH]c(-c3ccccc3)c(C)c2c1 | 28µM
COc1ccc(-c2ccc3c(n2)CN(Cc2ccccc2)C(=O)CO3)cc1F | 20µM
C=CCNC(=S)Nc1ccc(SC(F)F)cc1 | -
N#Cc1nc(C2CC2)oc1N1CCN(Cc2cccc(F)c2F)CC1 | -
Cc1cccc(Nc2nc(C(=O)N3CCc4ccccc4C3)cs2)c1 | -
Cc1ccc(SCCC(=O)OCc2cc(C#N)ccc2F)cc1 | -
Cn1c(=O)oc2cc(NC(=O)Nc3ccc(F)c(Cl)c3)ccc21 | -
CCc1ccc2oc(=O)cc(-c3oc4ccccc4c3NC(C)=O)c2c1 | -
Cc1ncnc(N2CCN(C(=O)C3CCN(C(=O)C4CC4)CC3)CC2)c1C | -
SMILES | KDM5B inhibitor
CN(C)C(=O)N1CCCn2nc(CNC(=O)c3sccc3N)cc2C1 | 35µM
Cc1ccccc1CC(=O)Nc1cccc2cccnc12 | -
Cc1noc(-c2ccn3c(CNC(=O)c4ccc5ccccc5n4)nnc3c2)n1 | 6.3µM
Cn1cnc(C(=O)N[C@@H]2[C@@H](Cc3ccccc3)[C@H]3OCC[C@@H]23)c1 | -
CCc1ccc(NC(=O)c2cc(=O)c3cc(CC)ccc3o2)cc1 | -
CCCNC(=O)c1coc(COc2ccc3c(c2)C(c2ccc(F)cc2)N(C(=O)C(C)C)CC3)n1 (stereo not given) | -
CCOC(=O)c1ccc(Oc2c(C(F)(F)F)oc3cc(OC(=O)c4ccccc4)ccc3c2=O)cc1 | -
COc1ccc(OCC(=O)NCCN2CCN(S(=O)(=O)c3ccc(C)cc3)CC2)cc1 | -
Cn1cc(-c2ccccc2F)c2nc(COc3ccccc3)cn2c1=O | -
O=C1CC(c2noc(-c3ccc4c(c3)OCO4)n2)CN1c1ccc(F)cc1 (stereo not given) | 28.2µM
CC(=O)N1CCC(C(=O)NCC2(c3ccc(F)cc3)CCC2)CC1 | -
COCCN1C(=O)c2[nH]nc(-c3cc(Cl)c(C)cc3O)c2C1c1ccc(O)c(OC)c1 (stereo not given) | -
O=C(Oc1ccc2c(=O)c(-c3ccc(Cl)cc3)coc2c1)C1CC1 | -
Cc1ccc(NC(=O)CCc2c(C)nn(-c3ccc(N4CCCC4)nn3)c2C)cc1 | -
O=c1c2cc([N+](=O)[O-])ccc2ncn1Cc1coc(-c2cccs2)n1 | -
Cc1nc(CCNC(=O)CC2COc3ccc(C(=O)N(C)C)cc3N2C)no1 (stereo not given) | -
Cc1[nH]c2ccccc2c1C(=O)C(C)OC(=O)c1cccc(F)c1 (stereo not given) | -
NC(=O)C(Oc1cc(Cl)ccc1Cl)c1ccc(F)cc1 (stereo not given) | -
O=C1N(CCc2ccccc2)c2ccccc2C12CCN(CC1CC1)C2 (stereo not given) | -
CN1C(=O)Cc2cc(S(=O)(=O)CCC(=O)NC3CCCCCCC3)ccc21 | -
Cc1sc2nc(CN3CCOCC3)nc(Sc3nnnn3C3CC3)c2c1C | -
COc1ccc(CC(=O)N2CC[C@@H](CC(=O)O)[C@@H](CCN3CCOCC3)C2)cc1 | -
Cc1ccc(NC(=O)C(=O)c2c(C)[nH]c3ccccc23)cc1 | -
COc1ccc(NC(=O)CCC2CCCN(C(=O)C3=C(C)OCCO3)C2)cc1Cl (stereo not given) | -
O=C(NC1CCCC1)c1ccc2c(c1)N(Cc1ccccc1)C(=O)c1ccccc1S2 | -
SMILES | KDM5B inhibitor
Cc1cn2cc(CNC(=O)c3ccc(CN4CCCN(C)CC4)[nH]c3=O)nc2s1 | 28µM
CS(=O)(=O)N1CCC(NC(=O)c2ccc3ccccc3n2)CC1 | -
CC(C)(C(=O)O)c1cnc(N2CCN(CCO)CC2)nc1N1CCOCC1 | -
COCCCNc1ncnc2c1nc1n2CCCC1 | -
COc1ccc(NC(=O)CCc2ccnc(N3CCCC3)c2)c(C)c1 | 25.1µM
Cc1ccc(NC(=O)Cn2cnc3c2c(=O)n(C)c(=O)n3C)cc1F | -
CCOc1nccnc1NC1CCN(C(=O)C2CCCO2)CC1 (stereo not given) | 28µM
CCCN1CCCC2(Cc3ccccc3CN(C(=O)Cc3ccccc3)C2)C1 (stereo not given) | -
COCCN=C1Nc2ncccc2NC12CCCN(C(=O)c1cccc(OC)c1)C2 (stereo not given) | 32µM
CCN1C(=O)Cc2cc(C(=O)NCC3CCCO3)ccc21 (stereo not given) | -
Cc1ccc(-c2nnc(C3CN(C(=O)c4n[nH]c5ccccc45)CC34CCOCC4)o2)cc1 (stereo not given) | -
O=C(c1nc(-c2cccc(C(F)(F)F)c2)c2cnccn12)N1CCN(c2ncccn2)CC1 | 28µM
COc1ccc(CN2C[C@H]3CN(Cc4ccc5c(c4)OCCO5)CCN3C2=O)cc1 | -
CCNc1ncc(C(=O)N(CCc2ccccc2)Cc2ccco2)cn1 | 28.2µM
Cc1ccc2nc(CO[C@H]3CN(C(=O)C4CC4)C[C@H]3F)[nH]c2c1 | -
COC(=O)c1ccc(NC(=O)Cn2c(-c3cnccn3)nc(C)c(C)c2=O)cc1 | -
CC(Sc1nnc(-c2cccs2)n1C1CC1)C(=O)NC1(C#N)CCCCC1 (stereo not given) | -
CC(C)C1=NOC2(CCN(C(=O)c3ccccc3)C2)C1 (stereo not given) | -
COc1ccc(-c2nc3cnccn3c2NCCC(=O)O)cc1 | 28µM
O=C(c1cc(-c2ccc(F)cc2)n[nH]1)N1CCN(C(=O)c2ccc(Br)o2)CC1 | -
CC(NC(=O)c1cnccn1)c1ccncc1 (stereo not given) | -
O=C(NCCc1cccs1)C1CN(S(=O)(=O)C2CC2)CC12CCCCC2 (stereo not given) | -
